# Measured values published in PubChem BioAssay.
# Activity calls are given as the source filed them. No rule for the calls is given here.
# Target: Pantothenate synthetase (Mycobacterium tuberculosis (strain ATCC 25618 / H37Rv)) (UniProt P9WIL5)
# Experiment: Recombinant Mtb pantothenate synthetase (PanC) inhibitors, coupled enzyme, confirmatory (AID 375);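 also: 0% = full reaction with vehicle and 100% = no enzyme background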
# Settings: coupled enzyme assay; at 10 µM, active compounds read high
# Chain of Pantothenate synthetase (Mycobacterium tuberculosis (strain ATCC 25618 / H37Rv)) (P9WIL5 whole entry, looked up): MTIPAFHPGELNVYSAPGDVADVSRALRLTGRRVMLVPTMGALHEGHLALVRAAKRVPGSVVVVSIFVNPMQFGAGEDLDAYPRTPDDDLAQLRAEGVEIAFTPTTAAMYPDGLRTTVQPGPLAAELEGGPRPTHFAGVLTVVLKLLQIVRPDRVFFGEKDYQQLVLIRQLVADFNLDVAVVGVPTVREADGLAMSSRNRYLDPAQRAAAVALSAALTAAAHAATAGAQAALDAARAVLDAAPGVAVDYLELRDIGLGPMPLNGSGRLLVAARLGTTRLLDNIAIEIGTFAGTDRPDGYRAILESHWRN
row,Structure (SMILES),inhibition
1,CCCC(CCC)C(=O)OC1C[C@H]2CC[C@@H](C1)[N+]2(C)C (stereo not given in full),0% (inactive)
2,Cc1cccc(CC(=O)Nc2c3c(nn2-c2cccc(Cl)c2)CS(=O)C3)c1 (stereo not given),2% (inactive)
3,O=C(c1csc2ccccc12)N1CCCCCC1,2% (inactive)
4,Nc1ccc(S(=O)(=O)NC(=O)c2ccccc2)cc1,0% (inactive)
5,COc1ccccc1OCC(=O)Nc1ccc(S(=O)(=O)Nc2nc(C)cc(C)n2)cc1,1% (inactive)
6,COC(=O)COc1cccc(NC(=O)COc2ccccc2)c1,2% (inactive)
7,Cc1ccc(N(C(=O)C2CCC(=O)N2)C2(C(=O)NC3CCCCC3)CCCCC2)cc1 (stereo not given),2% (inactive)
8,O=C(CCCn1c(=O)c2sccc2n(CC(=O)NCc2ccco2)c1=O)NCc1ccco1,0% (inactive)
9,CCn1c(=O)cc(SCC(=O)Nc2cccnc2)c2ccccc21,0% (inactive)
10,CCn1cc(C2=NOC(C(=O)Nc3c(C)nn(Cc4ccc(F)cc4)c3C)C2)c(C)n1 (stereo not given),0% (inactive)
11,COc1ccccc1Oc1coc2c(CN3CCN(C)CC3)c(O)ccc2c1=O,0% (inactive)
12,Cc1cc(NS(=O)(=O)c2ccc(NC(=O)Nc3ccc4c(c3)OCO4)cc2)no1,0% (inactive)
13,O=C(Nc1cc(C(F)(F)F)ccc1N1CCCC1)c1ccc2c(c1)OCO2,2% (inactive)
14,CCCC(=O)N(c1ccc2oc(=O)sc2c1)S(=O)(=O)c1ccccc1,0% (inactive)
15,CC(CCC(=O)Nc1nncs1)C(=O)O (stereo not given),1% (inactive)
16,COc1cccc(NC(=O)CSc2nnc(Cc3cccn3C)n2-c2ccc(F)cc2)c1,4% (inactive)
17,COc1ccc(C2C(C(=O)N3CCC(C)CC3)c3ccccc3C(=O)N2C)cc1 (stereo not given),0% (inactive)
18,OC(CN1CCN(c2ccccc2)CC1)c1ccc2c(c1)CCN2 (stereo not given),0% (inactive)
19,CCOCCCn1c(=S)[nH]c2cc3c(cc2c1=O)OCO3,0% (inactive)
20,O=C(CCSc1ccccc1)N1CCN(C(=O)c2ccco2)CC1,0% (inactive)

row,Structure (SMILES),inhibition
1,COc1ccc(CCNc2oc(Cc3cccc4ccccc34)nc2C#N)cc1OC,5% (inactive)
2,OC(COc1ccccc1)CN1C2=NCCCN2c2ccccc21 (stereo not given),1% (inactive)
3,CCOC(=O)CSc1nnc([C@H](C)NC(=O)OC(C)(C)C)o1,0% (inactive)
4,CC(C)N1C(=O)C2C(C(=O)NC3CCCCC3)C3C=CC2(O3)C1C(=O)NC1CCCC1 (stereo not given),0% (inactive)
5,COc1ccccc1OC(=O)c1ccc(SC)cc1OC,2% (inactive)
6,O=C(O)CCC(=O)NC1CCCCC1NC(=O)CCC(=O)O (stereo not given),0% (inactive)
7,O=C(Nc1ccc2c(c1)nc1n2CCN(Cc2ccccc2)C1)c1cccs1,0% (inactive)
8,CCN(CC)c1ccc(C(=O)n2cnc3ccccc32)cc1,4% (inactive)
9,Cc1ccc(-c2nnn(CC(=O)NC3CC4CCC3C4)n2)cc1 (stereo not given),4% (inactive)
10,O=C(CSc1nccn1-c1cccc(Cl)c1)NC1CCCC1,0% (inactive)
11,Cn1c(=O)n(Cc2ccc(F)cc2)c(=O)c2c1nc1n2CCCN1Cc1ccccc1,0% (inactive)
12,O=C1CCCCCC1C1(O)C(=O)Nc2ccccc21 (stereo not given),7% (inactive)
13,CCN1C(=O)N(CC)C2C1N(C(C)=O)C(=O)N2C(C)=O (stereo not given),0% (inactive)
14,COc1ccccc1-c1nc2n(n1)C(c1ccc(Cl)cc1)C(C(N)=O)=C(C)N2 (stereo not given),0% (inactive)
15,COc1ccc(CN2C(=O)[C@@H]3C(c4ccc(F)cc4)=NO[C@@H]3C2=O)cc1,2% (inactive)
16,CC(=O)NC(CCS(C)(=O)=O)C(=O)Nc1cc(C)on1 (stereo not given),0% (inactive)
17,Fc1c(F)c(F)c(CSc2nc3ccccc3[nH]2)c(F)c1F,3% (inactive)
18,Cc1nc(CNS(=O)(=O)c2ccc3c(c2)OCCO3)cs1,0% (inactive)
19,COCC(=O)N(c1ccc(C(C)C)cc1)C1C=CS(=O)(=O)C1 (stereo not given),0% (inactive)
20,CC(O)c1n(C)c(Cl)c[n+]1C (stereo not given),3% (inactive)
